Measurements reported in PubChem BioAssay (NCATS).
Inconclusive results are not listed. Active and inactive are the calls of the source. Calls follow the shape of the dose curve; as a rule, active = well fitted curve in the direction sought with a large enough effect; inconclusive = small, poorly fitted or top-dose-only effect, or another doubt; inactive = no such curve, though single readings can be large; an effect the other way counts as inactive or inconclusive.

Assay: qHTS of pediatric cancer cell lines to identify multiple opportunities for drug repurposing: Confirmatory screen for SK-N-MC cells (AID 1347111);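 also: cells exposed to compound for 48 h before the readout; nearly all actives have a fitted effect of over 70% in size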
Settings: SK-N-MC cell viability; series mostly up to 45.9 µM
How it was run: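 Metabolically active cells were quantified by ATP-dependent luminescence (CellTiter-Glo, 15 min at room temperature) following 48 h treatment. Cells had been plated at 500-1,000 per well and settled for 5 h beforehand.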
Potency is read from the fitted curve at half-maximal effect.

| SMILES | Potency |
| --- | --- |
| CCCC(=O)O[C@]1(C(=O)CCl)[C@@H](C)C[C@H]2[C@@H]3CCC4=CC(=O)C=C[C@]4(C)[C@@]3(F)C(=O)C[C@@]21C | 14.7 µM (active) |
| CCCC(=O)O[C@]1(C(=O)COC(=O)CC)CC[C@H]2[C@@H]3CCC4=CC(=O)CC[C@]4(C)[C@H]3[C@@H](O)C[C@@]21C | 6.57 µM (active) |
| CCC1=C[C@@H]2CN(C1)Cc1c([nH]c3ccccc13)[C@@](C(=O)OC)(c1cc3c(cc1OC)N(C)[C@H]1[C@@](O)(C(=O)OC)[C@H](OC(C)=O)[C@]4(CC)C=CCN5CC[C@]31[C@@H]54)C2 | 0.0185 µM (active) |

Assay: qHTS of pediatric cancer cell lines to identify multiple opportunities for drug repurposing: Confirmatory screen for LAN-5 cells (AID 1347113); also: nearly all actives have a fitted effect of over 65% in size
Settings: LAN-5 neuroblastoma cell viability; series mostly up to 45.9 µM
How it was run: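 Cells (500-1,000/well) in growth media were settled 5 h at 37 degrees C, then given compounds for 48 h. Viability was read as CellTiter-Glo luminescence. Primary runs used MIPE at 11 points (0.78 nM-46 µM) and NPC at 8 points (0.59 nM-46 µM); follow-ups used 11 points.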

| SMILES | Potency |
| --- | --- |
| CCCC(=O)O[C@]1(C(=O)CCl)[C@@H](C)C[C@H]2[C@@H]3CCC4=CC(=O)C=C[C@]4(C)[C@@]3(F)C(=O)C[C@@]21C | inactive |
| CCCC(=O)O[C@]1(C(=O)COC(=O)CC)CC[C@H]2[C@@H]3CCC4=CC(=O)CC[C@]4(C)[C@H]3[C@@H](O)C[C@@]21C | inactive |
| CCC1=C[C@@H]2CN(C1)Cc1c([nH]c3ccccc13)[C@@](C(=O)OC)(c1cc3c(cc1OC)N(C)[C@H]1[C@@](O)(C(=O)OC)[C@H](OC(C)=O)[C@]4(CC)C=CCN5CC[C@]31[C@@H]54)C2 | 0.329 µM (active) |
